PubChem BioAssay (NCATS)
Records with an inconclusive call do not appear. Entries that show only a call come without a potency. A number with no mark means an inactive call. Calls of active or inactive are those of the source. Calls come from the whole dose curve; as a rule, active = well fitted curve in the direction sought with a large enough effect; inconclusive = small, poorly fitted or top-dose-only effect, or another doubt; inactive = no such curve, though single readings can be large; an effect the other way counts as inactive or inconclusive.

How the values were obtained:
[1] = qHTS for Inhibitors of Plasmodium falciparum (7G8) proliferation (AID 504316); note: nearly all actives have a fitted effect of over 65% in size; note: potency is the fitted concentration of half-maximal effect
Summary of the method: (§1)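 Parasite growth measured as SYBR Green DNA fluorescence (ex 485, em 535 nm) after overnight lysis following 72 h culture at 37 °C, 0.3% parasitemia, 2.5% hematocrit. Values normalized against DMSO and 0.29 uM artemisinin controls, with plate-stack correction.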

[2] = qHTS for Inhibitors of Plasmodium falciparum (HB3) proliferation (AID 504318); note: nearly all actives have a fitted effect of over 60% in size; note: potency is the fitted concentration of half-maximal effect
Summary of the method: as §1

[3] = qHTS for Inhibitors of Plasmodium falciparum (CP250) proliferation (AID 504320)
Summary of the method: as §1

[4] = qHTS for Inhibitors of Plasmodium falciparum (GB4) proliferation (AID 504315); note: nearly all actives have a fitted effect of over 50% in size
Summary of the method: as §1

Structure (SMILES) | Potency [1] | Potency [2] | Potency [3] | Potency [4]
CCCCS(=O)(=O)N1C2=NC(C(=O)OC)=C(C(=O)OC)[C@@H]3N(Cc4ccccc4)c4ccccc4[C@]23C[C@H]1C(=O)OC | 1.51 µM (active) | 2.39 µM (active) |  | 
C[C@H]1Cc2c(-c3ccccc3)nc3c(c2CO1)CN(C(=O)NCCc1c[nH]c2ccccc12)CC3 | inactive | inactive | inactive | 
COc1ccc(O[C@H]2C=C[C@@H](c3ccccc3)O[C@H]2COC(=O)CCC(C)=NO[C@H](C)c2cn([C@H](CO)Cc3ccccc3)nn2)cc1 | 1.51 µM (active) |  | inactive | inactive
COc1cc2c(cc1OC)[C@@H]1O[C@](CCCCN3C(=O)c4ccccc4C3=O)(C2)OC2=C1C(=O)CCC2 | 1.69 µM (active) |  |  | 
COc1ccc(C=CC2=CC3(C)CC2(C)C(c2ccc(OC)cc2)CC3=O)cc1 (stereo not given) | 1.69 µM (active) |  |  | 
CC(C)Nc1oc(-c2ccccc2)nc1C=Cc1ccccc1 |  | 1.9 µM (active) | inactive | 
COc1ccc([C@]23Cc4cc(OC)c(OC)cc4[C@H](O2)c2c(c4ccccc4oc2=O)O3)cc1 |  |  | inactive | inactive
COc1ccc(-c2nc(-c3ccccc3)c(Nc3c(C)cccc3C)o2)cc1 |  |  | inactive | 
C#CCCCON=C1C[C@@H](O)[C@@H](O)[C@@H]2[C@H]3C(=O)N([C@@H](C)c4ccccc4)C(=O)[C@@H]3CC[C@H]12 |  |  | inactive | inactive
COC(=O)C1=C(C(=O)OC)[C@@H]2Nc3ccccc3[C@@]23C[C@@H](C(=O)OC)N(C(=O)c2cccs2)C3=N1 | inactive |  | inactive | inactive
